For the assay, the system named is Imidazoline I2. The assay can be described thus: CYP450 and receptor off-target profile – biochemical, Ricerca HitProfilingScreen, selectivity assay for S1P4 agonist project, late-stage follow-up (AID 504400). To be noted: Ricerca radioligand binding/enzyme panel plus CYP450, Central, at 10 µM, hits give high values.

Values without a mark were called inactive. No rule for the calls is given here.

As for `Clc1ccc(OCCOc2ccc(Br)nc2Br)c(Cl)c1`, the inhibition was 9%.

For orientation: inhibition means the change of the read-out against control, counted positive when it falls.
